Experimental data from the supplement of paper PMC7830784.

test system: Brugia pahangi adult female; experiment: IC50 motility inhibition on day 3; details: 3 days
Method: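 Single adult female Brugia pahangi worms in 24-well plates (RPMI-1640, 5% FBS, 37 °C) were treated with 10 µM of each compound from a 2121-drug library (4 replicates; 1% DMSO vehicle and 10 µM auranofin controls). Motility was recorded with WormAssay dark-field imaging, and % inhibition of motility on day 3 is relative to vehicle. IC50 values for selected hits come from a 6-point dilution series (30 to 0.1 µM) fitted in GraphPad Prism.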

Structure (SMILES) | IC50 motility inhibition on day 3
Clc1ccc(COC(Cn2ccnc2)c2ccc(Cl)cc2Cl)c(Cl)c1 (stereo not given) [miconazole nitrate] | 3300 nM
O=C(Nc1ccc([N+](=O)[O-])cc1Cl)c1ccccc1O | 2600 nM
Cc1cc(CC(C)CC(C)(C)C)n(O)c(=O)c1 (stereo not given) [piroctone olamine] | 883 nM
Cc1cc(C2CCCCC2)n(O)c(=O)c1 [ciclopirox olamine] | 287 nM
C=C(CC)C(=O)c1ccc(OCC(=O)O)c(Cl)c1Cl [ethacrynic acid] | 2600 nM
Oc1ccc2ccccc2c1 [beta-naphthol] | 8310 nM
CCCCCCCCCCCCCCCC[N+](C)(C)CCN(Cc1ccc(OC)cc1)c1ncccn1 [thonzonium bromide] | 1070 nM
Oc1c(Cl)cc(Cl)c(Cl)c1Cc1c(O)c(Cl)cc(Cl)c1Cl [hexachlorophene] | 1700 nM
COc1cc(C)c2c(Oc3cccc(C(F)(F)F)c3)c(OC)cc(NC(C)CCCN)c2n1 (stereo not given) [Tafenoquine Succinate] | 14100 nM
CCCCCCCCCCCCCCCC[N+](C)(C)C [cetrimonium bromide] | 6160 nM
